Reference: PubChem BioAssay AID1578 (Sanford-Burnham Center for Chemical Genomics, 2009)
Where “and” joins values, the source holds several entries; their conditions need not be identical. Equal entries are not always repeated. In all, about 290,000 compounds went through this assay and about 3,000 (1%) were called active. This excerpt belongs to a sample that is enriched for actives. Unmarked numbers belong to inactive results. No stated cut-off is given here; in the data, active means inhibition mostly above about 36% (no sharp cut-off); inactive means mostly below about 34%.

experiment: inhibition of NOD1-driven NF-kB reporter – cell-based, luminescence, uHTS, primary screen (AID 1578); details: NOD1-driven NF-kB luciferase reporter cells, at 4 µM, stronger effect = higher value;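 further: HEK-293T reporter cells stimulated with the NOD1 agonist gamma-tri-DAP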

| SMILES | inhibition |
| --- | --- |
| CC(C)NC(=O)CSc1nnc(-c2ccc3ncccc3c2)n1C | -3.6% |
| Cc1ccc2c(Cl)c(C(=O)Nc3cc(C)on3)sc2c1 | -79.3% |
| CC1C(=NO)C(C)C(c2ccc(N(C)C)cc2)NC1c1ccc(N(C)C)cc1 (configuration not stated) | 4% |
| CC(C)COc1ccc(/C(O)=C2/C(=O)C(=O)N(CCN(C)C)C2c2ccncc2)cc1 (configuration not stated) | -0.8% |
| O=[N+]([O-])c1cccc(-c2nnc(C34CC5CC(CC(C5)C3)C4)o2)c1 | 3.3% |
| C=C1CCC[C@]2(C)C[C@H]3OC(=O)C(CN4CCOCC4)[C@H]3C[C@@H]12 (some centres not stated) | 2.5% |
| CCN(CC)S(=O)(=O)c1ccc(OC)c(NC(=O)CSc2cc(C)ccc2C)c1 | -19.1% |
| COc1ccc(-c2nc(N3CCC(C)CC3)[nH]c(=O)c2C#N)cc1 | 73.1% (active) |
| COc1cc(/C=C/C(=O)O)ccc1OCc1ccc([N+](=O)[O-])cc1 | -13.3% |
| CCC(=O)c1ccc(OCC(=O)Nc2ccc(N3CCOCC3)cc2N2CCOCC2)cc1 | -43.2% |
| O=C1C=C(Nc2ccccc2)c2ccccc2C1=O | -24.6% |
| COc1cccc(Nc2nc(N)nc(CCl)n2)c1 | -7.5% |
| O=C(NCC(O)c1ccc2ccccc2c1)c1c(F)cccc1F (configuration not stated) | -2.4% |
| CC(Sc1nc(-c2ccccc2)cc(C(F)(F)F)n1)C(=O)N1CCCC1 (configuration not stated) | -30.7% |
| CCOC(=O)c1[nH]cnc1C(=O)Nc1cccc(OC)c1 | -3.5% |
| O=C(CSc1nnnn1-c1ccc2c(c1)OCCO2)Nc1nc2c(s1)CCCC2 | 58.5% (active) |
| C=CCNCCCCOc1cccc(Br)c1 | 11.4% |
| C=CCc1cccc(/C=N/NC(=O)C(C)Nc2cccc(C)c2)c1O (configuration not stated) | 53.5% (active) |
| CCOC(=O)c1c(-c2ccc(C)o2)csc1NC(=S)NC(=O)c1ccc(F)cc1 | 37.3% |
| Cc1ccc(-n2[nH]c(C)c(/C=N/NC(=O)c3cccc([N+](=O)[O-])c3)c2=O)cc1C | 92.8% (active) |
| COc1ccc(OC)c(/C=N\NC(=O)c2ccc(-c3ccccc3)cc2)c1 | -32% |
| CCCCNS(=O)(=O)c1ccc2nc(SCC(=O)Nc3ccccc3)[nH]c2c1 | -15.3% |
| COc1ccc(CCNC(=O)c2ccc3c(c2)N(Cc2ccc(F)cc2)CCS3)cc1OC | -34.1% |
| COc1cc(C(C(=O)NC2CCCCC2)N(Cc2ccco2)C(=O)c2cnccn2)cc(OC)c1OC (configuration not stated) | -34.1% |
| Clc1ccc(-c2nn3c(-c4ccncc4)nnc3s2)c(Cl)c1 | 59% (active) |

| SMILES | inhibition |
| --- | --- |
| CCN(CC)c1ccc(S(=O)(=O)N2CCOCC2)cc1NC(=O)CN1CCN(Cc2ccccc2)CC1 | -3.8% |
| COc1cc(OC)cc(-c2nnc(SCC(=O)Nc3cccc(C(=O)O)c3)s2)c1 | -32.1% |
| O=C(c1ccc(Sc2cccc(Cl)c2)c([N+](=O)[O-])c1)N1CCN(c2ccccn2)CC1 | -34.4% |
| COc1ccccc1N(C(=O)c1snc(C(N)=O)c1N)C(C(=O)NC1CCCC1)c1ccc(N(C)C)cc1 (configuration not stated) | -3% |
| Cc1ccc(N/N=C(/Sc2nnnn2-c2ccccc2)C(=O)c2ccccc2)cc1 | -42.4% |
| CC(C)=CCN1CCN(C/C(Cl)=C/c2ccccc2)CC1CCO (configuration not stated) | 1.6% |
| COc1ccccc1NC(=O)C(=O)N/N=C/c1ccc([N+](=O)[O-])s1 | 74.8% (active) |
| CCOC(=O)C1(Cc2ccccc2)CCN(Cc2ccc(C)s2)CC1 | -14.9% |
| CN(C)S(=O)(=O)c1cccc(C(=O)Nc2ccccc2N2CCCCC2)c1 | -14.5% |
| Cc1ccc(Nc2ncnc3c2nnn3Cc2ccccc2)cc1 | -7.5% |
| CCOc1ccccc1NC(=O)c1cc(C(=O)c2cc(OC)ccc2O)coc1=N | -9.3% |
| CCN1CCCC1CNC(=O)C(=O)NC1CC1 (configuration not stated) | 40.8% (active) |
| Cc1cccc(C(=O)C2CCN(S(=O)(=O)c3cccc(C(=O)O)c3)CC2)c1 | 12.2% |
| O=Cc1[nH]c2ccccc2c1N(C(=O)CCl)c1ccc([N+](=O)[O-])cc1 | 19.2% |
| Cc1ccc2c(c1)N(C(=O)CCC(=O)NCc1cccnc1)CC(C)O2 (configuration not stated) | -33% |
| Cc1cc(C(=O)Nc2nnc(C(F)(F)F)s2)cs1 | -7.7% |
| Cc1cc(/C=C2/SC(=S)N(c3ccc([N+](=O)[O-])cc3)C2=O)c(C)n1-c1cccnc1 | 74.8% (active) |
| C/C(=N\NC(=S)NCc1ccccc1)c1ccc2ccccc2c1OC(F)F | 48.2% (active) |
| COC(=O)c1cc(C)ccc1OCc1ccc([N+](=O)[O-])cc1 | -8.7% |
| CC(C)(C)NC(=O)N1CCCN(c2ccc(C(F)(F)F)cn2)CC1 | -7.3% |
| COc1ccccc1-n1c(-c2ccccc2)c[n+]2c1CCc1ccccc1-2 | 52.9% (active) and 68.6% (active) |
| Cc1ccccc1NC(=O)COC(=O)C1(C)CC1(Cl)Cl (configuration not stated) | -11.4% |
| CN1CCC(OC(=O)Cc2ccc(Cl)cc2)CC1 | -12.1% |
| COCCNC(=S)NNC(=O)CSCc1ccc(Cl)cc1Cl | -40.2% |
| Cc1nc(=S)c2c([nH]1)-c1ccccc1CC21CCCCC1 | 104% (active) |

| SMILES | inhibition |
| --- | --- |
| Cc1c(C#N)c(NC(=O)CCl)n(Cc2ccc(F)cc2)c1C | 94.1% (active) |
| Cc1nc(C)c(-c2csc(Nc3ccc(F)cc3)n2)s1 | 44.7% (active) |
| CCOc1cc(/C=C2/C(=O)ON=C2C)cc(Br)c1O | 25.8% |
| Cc1ccc(C(=O)Nc2nc(-c3ccccc3)c(-c3ccccc3)o2)cc1 | 35.6% |
| COCCOC(=O)C1=C(C)NC(=S)NC1/C=C/c1ccccc1 (configuration not stated) | -9.4% |
| Cc1ccc(S(=O)(=O)N2CCN(C(=O)CSc3nnc(-c4ccco4)o3)CC2)cc1 | -19% |
| CC(Oc1ccc(Cl)cc1Cl)c1nc(-c2ccc(NC(=O)c3ccco3)cc2)no1 (configuration not stated) | -12.3% |
| CC(C)NC(=O)CCCc1c[nH]c2ccccc12 | -33% |
| CCC(C)(C)c1ccc(OCCCC[n+]2ccc(C)cc2)c(C(C)(C)CC)c1 | 43.7% |
| CCOC(=O)c1c(CSc2ccc(C)cc2)oc2ccc(O)cc12 | 30% |
| COCc1cc(C)nc(SCc2ccc([N+](=O)[O-])cc2)c1C#N | 9.9% |
| C/C(=N/Nc1ncc(C(F)(F)F)cc1Cl)c1ccncc1 | -9% |
| COc1ccc(N2CCN(Cc3cc4c(cc3Br)OCCO4)CC2)cc1 | -11.3% |
| O=C(Nc1ccc(OCC(F)(F)C(F)F)c(C(F)(F)F)c1)c1ccccc1O | 77.1% (active) |
| COc1cc(/C=N/NC(=O)c2ccc(CSc3nc4ccccc4[nH]3)cc2)ccc1O | -22.3% |
| c1ccc(NC2=NCCN2CC2CCCC2)cc1 | -17.2% |
| O=c1cc(C(F)(F)F)[nH]c2c(OC(F)(F)F)cccc12 | 15.5% |
| O=C(c1ccco1)N1CCN(c2ncnc3c2nnn3Cc2ccccc2Cl)CC1 | 11.1% |
| Cc1cc(C(F)(F)F)nn1CC(=O)NNC(=S)NCC(C)C | -1.1% |
| CC1CCCN(c2ncnc3c2cnn3-c2ccc(Cl)cc2)C1 (configuration not stated) | 73.3% (active) |
| COC(=O)c1c(NC(=O)COC(=O)CNC(=O)c2ccco2)sc(C)c1C | -14.8% |
| CCn1c(-c2ccccc2)c(C(=O)CC#N)c2ccccc21 | -39.5% |
| O=C(NC1CCCN(c2ccc(C(F)(F)F)cn2)C1)c1ccncc1 (configuration not stated) | -22% |
| Cc1ccc(S(=O)(=O)/N=C(/Nc2ccc3[nH]c(=O)[nH]c3c2)c2ccc(F)cc2)cc1 | 3.8% |
| O=C(COc1ccccc1)Nc1nc(-c2ccc(S(=O)(=O)N3CCOCC3)cc2)cs1 | 3.4% |

| SMILES | inhibition |
| --- | --- |
| Cc1[nH]nc2c1C(c1cccnc1)N(c1ccc(Br)cc1)C2=O (configuration not stated) | 43.6% (active) |
| COc1cc(/C=C2/SC(=S)N(CC(=O)NC(C)(C)C)C2=O)cc(OC)c1OC | 2.3% |
| CC(Sc1nc(N)cc(=O)[nH]1)C(=O)NC1CCCCC1 (configuration not stated) | -12% |
| O=S(=O)(Nc1nnc(C(F)(F)F)s1)c1ccc(Cl)cc1 | -6.4% |
| Cn1c(SCC(=O)NCCc2ccccc2)nnc1C1CCCCC1 | -6.8% |
| COc1ccccc1NC(=O)C(=O)N/N=C/c1cccs1 | -36% |
| O=C(c1ccc(Br)c([N+](=O)[O-])c1)N1CCN(Cc2ccccc2)CC1 | -6.4% |
| Cc1cc(NC(=O)c2ccccc2F)n(-c2nc3ccccc3[nH]2)n1 | -8.4% |
| O=C(OCc1ccc(Cl)cc1)c1cccnc1Cl | -33% |
| CSC1=N/C(=C\c2ccccc2Cl)C(=O)N1N(C)C | 0.8% |
| FC(F)(F)COc1nc(N2CCOCC2)nc(N(c2ccccc2)c2ccccc2)n1 | -30.9% |
| O=C1c2ccccc2C(=O)c2c1ccc1c(=O)n(-c3ccccc3)[nH]c21 | 8.9% |
| CC(C)CC(=O)NC(NC(=S)Nc1sc2c(c1C#N)CCCC2)C(Cl)(Cl)Cl (configuration not stated) | 64.5% (active) |
| O=C(NNC(=O)C12CC3CC(CC(C3)C1)C2)c1ccccn1 | 102% (active) |
| COc1ccc(-n2c(C)c(C(C)=O)c(C(C)=O)c2C)cc1OC | -0.8% |
| Fc1ccccc1Cc1nnc2n1N=C(c1ccc(Cl)cc1)CS2 | -16% |
| Cc1c(O)c2cccnc2[nH]c1=O | -21.9% |
| COCCn1nnnc1CN(Cc1cc2cc(OC)c(OC)cc2[nH]c1=O)C1CCCC1 | -13.9% |
| C=C1C(=O)O[C@H]2C[C@]3(C)C([C@@H](OC(=O)/C(C)=C/C)[C@H]12)[C@](C)(O)CC[C@H]3O (some centres not stated) | 13.6% |
| Cc1nn(C)cc1/C=C/C(=O)c1cccs1 | 112% (active) |
| O=C(CN(Cc1ccc(Br)cc1)S(=O)(=O)c1ccccc1)NCc1cccnc1 | 14.5% |
| CN(C)c1ccc(C(=O)Nc2nc3c(s2)CCCC3)cc1 | 25.6% |
